# Compound activity as filed in PubChem BioAssay.
# Compounds with a hit are over-represented: about 2.8% of the library has one in this group of screens.
# DRD3 antagonist – blocks the human D3 dopamine receptor. AID 652054. D3R cells, DiscoveRx beta-arrestin luminescence, antagonist mode; active compounds read low. max response, negative = inhibition, %. P35462. actives 2.5% (n = 360,000); in the data active = max response below about -50%; inconclusive = no clear call, values can overlap the other calls
# Target sequence (P35462 whole entry, looked up): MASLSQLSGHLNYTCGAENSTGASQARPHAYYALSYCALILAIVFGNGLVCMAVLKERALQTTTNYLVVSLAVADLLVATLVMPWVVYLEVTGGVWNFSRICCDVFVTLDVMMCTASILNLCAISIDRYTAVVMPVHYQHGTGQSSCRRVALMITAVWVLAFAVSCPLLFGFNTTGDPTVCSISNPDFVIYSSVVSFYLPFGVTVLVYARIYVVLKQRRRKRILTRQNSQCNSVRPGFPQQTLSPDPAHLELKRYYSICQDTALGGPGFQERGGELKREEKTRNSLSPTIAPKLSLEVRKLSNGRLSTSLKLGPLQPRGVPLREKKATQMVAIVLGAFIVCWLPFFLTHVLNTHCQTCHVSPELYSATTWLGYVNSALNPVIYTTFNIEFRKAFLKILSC
#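 Cells expressing the human receptor were seeded at 1500 cells/well, incubated overnight at 37 degrees C in 5% CO2, then exposed to library compounds with dopamine controls for 90 minutes at 37 degrees C before luminescent detection.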
# PI4K2A block – PI4K2A (human) kinase inhibition | activity change, negative = inhibition, % at 76.9 µM | Q9BTU6 | AID 1346378 | purified PI4K2A, ADP-Glo luminescence, 1 h; active compounds read low | actives 0.13% (n = 420,000); in the data active = activity change below about -50%; inconclusive = mostly about -30% to -49%
#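 ADP-Glo luminescence measured ADP generated by PI4K2A enzyme (4 ug/mL before mixing) with 1.2 mM PI substrate (pre-mix) and 300 microM ATP (pre-mix). Tris pH7.5 buffer with MgCl2, Triton X-100; 1 h reaction at ambient temperature.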
# D3 ag – agonists of human D3 dopamine receptor; actives 0.58% (n = 410,000); max activation, %; D3R DiscoveRx beta-arrestin cells, luminescence, 90 min; in the data active = max activation above about 30%
#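 Cells at 1500/well, incubated overnight, then treated with pinned compounds (dopamine as control) for 90 min at 37 degrees C. DiscoveRx reagent added for 30 - 60 minutes at room temperature; luminescence read.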
# Akt phos inh – inhibitors of Akt phosphorylation. Neuro2A IGF-stimulated pAkt S473 HTRF, 20 min; active compounds read low. activity change, % for hits at 50 µM. actives 0.32% (n = 360,000); in the data active = activity change below about -80%; inconclusive = mostly about -51% to -80%
#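 Neuro2A cells in DMEM with 0.5% FBS, overnight at 37 deg C, given compound at single 50 µM final, then IGF (6 nM final) for 20 min at 37 deg C. Lysed; phospho-Akt Ser473 by HTRF after 24 h, 665/615 ratio.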
# RGS4 inh – human RGS4 inhibition; P49798; Transcreener GDP fluorescence polarization, RGS4-accelerated GTP hydrolysis; Potency, µM (top dose mostly 114 µM), usual class: inhibitors; actives 0.039% (n = 390,000); active = well fitted inhibition curve with a large enough effect; inconclusive = small, poorly fitted or top-dose-only effect; inactive = no such curve, though single readings can be large or run the other way; note: nearly all actives have a fitted effect of over 75% in size
#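 MLSMR compounds (23 nl, pin-transferred) preincubated 10 min at room temperature with a 500nM (2x) first reagent, then RGS4 at 900nM (2x) plus Transcreener GDP mix added; fluorescence polarization (620/688 nm) read before and after 90 min at 30 °C.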
# LDHA inh – LDHA (human) enzyme inhibition. actives 0.15% (n = 480,000). purified LDHA, NADH/diaphorase-resazurin fluorescence; active compounds read low. activity change, % (values are at about 110 or 230 µM). AID 1347041; in the data active = activity change below about -30%; inconclusive = mostly about -25% to -30%
#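 Resorufin fluorescence (ex540/em590), read at 0 and 20 min after diaphorase/resazurin addition, reports the NADH left after a 5 min room-temperature reaction of 2 nM human LDH5 with 0.06 mM NADH and 0.2 mM pyruvate.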
# A number is an active result; n = inactive; u = inconclusive; x = no result shown; ! = not active in a repeat; [ ] = remark or other dose.
SMILES,DRD3 antagonist,PI4K2A block,D3 ag,Akt phos inh,RGS4 inh,LDHA inh
CCCCn1nnnc1C(c1ccccc1)N1CCN(C)CC1 (configuration not stated),n,n,n,n,x,n
O=C(c1cccc([N+](=O)[O-])c1)N1CCc2ccccc21,n,n,n,n,n,n
Cc1cc(C(=O)Nc2ccccn2)no1,n,n,33.1,n,n,n
O=S(=O)(c1ccc2c(c1)OCCO2)c1nc(-c2ccccc2)oc1NCCN1CCOCC1,x,x,x,x,x,n
CN(C)c1ccc(C(=C2C=CC(=[N+](C)C)C=C2)c2ccccc2)cc1,x,n,n,x,x,x
Nc1cccc(-c2ccc(Cl)c(Cl)c2)c1,x,x,x,x,x,n
CCCCC(c1nnnn1CC1CCCO1)N1CCN(Cc2ccccc2)CC1 (configuration not stated),-78.4,n,n,n,n,n
CCOc1cccc(NC(=O)C2CC(=O)N(C)C2)c1 (configuration not stated),-77,n,n,n,n,n
CC(=O)Nc1ccc(NC(=O)c2ccc(NC(=O)c3ccccc3)cc2)cc1,n,n,n,n,n,n
O=S(=O)(/C(=C\c1ccc(C(F)(F)F)cc1)c1nc2ccccc2[nH]1)c1ccccc1,-93,n,n,n,u,n
Cc1noc(C)c1CSc1nc2ccccc2nc1NS(=O)(=O)c1ccc(Cl)cc1,-51.2,n,n,n,n[11.4 µM],n
Cc1ccc(NC(=O)C2=CC(c3ccc4c(c3)OCO4)=NS(=O)(=O)N2C)cc1,x,n,n,x,n,n
Cn1c(=O)c(C(=O)NCCCc2ccccc2)c(O)c2ccccc21,n,n,n,n,n,n
CCOc1cc(CN2CCN(c3ccc(C(C)=O)cc3)CC2)ccc1OC,n,n,n,n,n,n
COc1ccc(-c2oc3ncnc(NCCCN(C)C)c3c2-c2ccc(OC)cc2)cc1,-104,n,n,n,n,n
CC1Nc2ncnc(N3CCc4ccccc4C3)c2N(Cc2ccc(Br)cc2)C1=O (configuration not stated),-55!,n,n,n,n,n
CCC(C)(C)C1CCC(=NNC(=S)Nc2cccnc2)CC1 (configuration not stated),-64,n,n,n,n,n
O=C(NNS(=O)(=O)c1ccc(Cl)cc1)c1cccs1,-61,n,n,n,n,n
CN(C)CCNc1nc2c(c(=O)[nH]c(=O)n2C)n1CCCc1ccccc1,-76.1,n,n,n,n,n
COc1ccc(CNC(=O)c2cc(-c3ccc(OC)cc3)nc3ccccc23)cc1,x,x,x,x,x,n
Cn1c(C=O)ccc1-c1ccc(Cl)cc1,x,x,x,x,x,n
Cc1ccc(NC(=O)c2ccc(NCCCN3CCC(C)CC3)c([N+](=O)[O-])c2)cc1F,-65,n,n,n,n,n
COc1ccccc1OCCCCNCCO,n,n,n,x,n,n
Cc1cc(F)ccc1-c1cc(C(=O)NCc2cccs2)[nH]n1,-77.0,n,n,n,x,n
N#C/C(=C\c1ccc(-c2ccccc2)o1)C(=O)Nn1cnnc1,-69,n,n,n,n,n
SMILES,DRD3 antagonist,PI4K2A block,D3 ag,Akt phos inh,RGS4 inh,LDHA inh
C=CS(=O)(=O)N(Cc1ccccc1Br)[C@H](CO)Cc1ccccc1,n,n,n,n,n,n
N#Cc1cccc(NC(=O)CCc2ncc(-c3ccc(Cl)cc3)o2)c1,x,x,x,x,x,n
CCOC(=O)C1=C(C)NC2=C(C(=O)CC(c3cccs3)C2)C1c1cccs1 (configuration not stated),-82,n,n,n,n,n
O=C(c1ccc(Cl)cc1Cl)N(CCS(=O)(=O)N1CCOCC1)Cc1cccnc1,x,x,x,x,x,n
COc1ccc(O)c(CN2CCN(C/C=C/c3ccccc3)CC2)c1,-76.3,n,n,x,n,n
Cc1cccc(OCC(=O)NNC(=O)CCN2CCN(c3ccccc3)CC2)c1C,-83,n,n,n,n,n
